Data published in PubChem BioAssay (NCATS).
Records with an inconclusive call do not appear. Calls of active or inactive are those of the source. Unless noted, the call rests on the fitted dose curve; in most records, active means well fitted curve in the direction sought with a large enough effect; inconclusive means small, poorly fitted or top-dose-only effect, or another doubt; inactive means no such curve, though single readings can be large; an effect the other way counts as inactive or inconclusive.

Assays:
[1] = Confirmation and Secondary Assay for Modulators of Hemoglobin Beta Chain Splicing at IVS2 654 locus (AID 910); details: HeLa EGFP-654 splicing reporter, GFP fluorescence, 48 h; series mostly up to 46.1 µM;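 further: per-well total GFP intensity by laser scanning cytometry after 2-day treatment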
Procedure, shortened: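 HeLa cells stably carrying EGFP interrupted by mutant beta-globin IVS2-654 intron (CMV-driven) were treated with compound for 2 days at 37C; corrected splicing was scored as total peak GFP intensity per well (488 nm excitation, 500-520 nm emission).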

[2] = S16 Schwann cell PMP22 intronic element beta-lactamase assay (AID 624044; calls by dose curve; further: nearly all actives have a fitted effect of over 15% in size); details: S16 rat Schwann cells, PMP22 element beta-lactamase FRET, 24 h; ratio activity, negative = inhibition: at 38.3 µM (top of the series) unless noted
Procedure, shortened: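 Beta-lactamase reporter under a PMP22 intronic regulatory element in stable S16 rat Schwann cells; 24 h compound exposure. 460 nm blue signal normalized between DMSO (0%) and potassium clavulanate, with 535 nm FRET tracking viability; curves classed by r2 and response.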

[3] = tested on: AS120; assay: qHTS profiling for inhibitors of Plasmodium falciparum proliferation (AID 504749); further: nearly all actives have a fitted effect of over 60% in size; further: potency means the concentration at half of the fitted maximal effect; details: P. falciparum in erythrocytes, SYBR Green DNA, 72 h; series mostly up to 28.7 µM
Procedure, shortened: (§1)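 Fluorescence of SYBR Green-bound parasite DNA, read at 485/535 nm, served as the growth measure. Infected erythrocytes were cultured with compound 72 h; artemisinin (0.29 uM) and DMSO wells defined the normalization range.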

[4] = tested on: CP191; assay: as above; details: P. falciparum in erythrocytes, SYBR Green DNA, 72 h; series mostly up to 28.7 µM
Procedure, shortened: as §1

[5] = tested on: CP194; assay: as above; details: P. falciparum in erythrocytes, SYBR Green DNA, 72 h; series mostly up to 28.7 µM
Procedure, shortened: as §1

[6] = tested on: CP203; assay: as above; details: P. falciparum in erythrocytes, SYBR Green DNA, 72 h; series mostly up to 28.7 µM
Procedure, shortened: as §1

[7] = tested on: CP247; assay: as above; details: P. falciparum in erythrocytes, SYBR Green DNA, 72 h; series mostly up to 28.7 µM
Procedure, shortened: as §1

[8] = tested on: CP291; assay: as above; details: P. falciparum in erythrocytes, SYBR Green DNA, 72 h; series mostly up to 28.7 µM
Procedure, shortened: as §1

[9] = tested on: CP305; assay: as above; details: P. falciparum in erythrocytes, SYBR Green DNA, 72 h; series mostly up to 28.7 µM
Procedure, shortened: as §1

[10] = tested on: DIV30; assay: as above; details: P. falciparum in erythrocytes, SYBR Green DNA, 72 h; series mostly up to 28.7 µM
Procedure, shortened: as §1

[11] = tested on: Dd2; assay: as above; details: P. falciparum in erythrocytes, SYBR Green DNA, 72 h; series mostly up to 28.7 µM
Procedure, shortened: as §1

[12] = tested on: GB4; assay: as above; details: P. falciparum in erythrocytes, SYBR Green DNA, 72 h; series mostly up to 28.7 µM
Procedure, shortened: as §1

[13] = tested on: P93_24; assay: as above; details: P. falciparum in erythrocytes, SYBR Green DNA, 72 h; series mostly up to 28.7 µM
Procedure, shortened: as §1

[14] = tested on: P94_40; assay: as above; details: P. falciparum in erythrocytes, SYBR Green DNA, 72 h; series mostly up to 28.7 µM
Procedure, shortened: as §1

[15] = tested on: TAB113; assay: as above; details: P. falciparum in erythrocytes, SYBR Green DNA, 72 h; series mostly up to 28.7 µM
Procedure, shortened: as §1

[16] = tested on: TAB165; assay: as above; details: P. falciparum in erythrocytes, SYBR Green DNA, 72 h; series mostly up to 28.7 µM
Procedure, shortened: as §1

[17] = tested on: CP266; assay: as above; details: P. falciparum in erythrocytes, SYBR Green DNA, 72 h; series mostly up to 12.8 µM
Procedure, shortened: as §1

[18] = tested on: CP297; assay: as above; details: P. falciparum in erythrocytes, SYBR Green DNA, 72 h; series mostly up to 28.7 µM
Procedure, shortened: as §1

[19] = tested on: CP201; assay: as above; details: P. falciparum in erythrocytes, SYBR Green DNA, 72 h; series mostly up to 28.7 µM
Procedure, shortened: as §1

[20] = tested on: CP329; assay: as above; details: P. falciparum in erythrocytes, SYBR Green DNA, 72 h; series mostly up to 28.7 µM
Procedure, shortened: as §1

Measured: Potency

CC(C)CC(CN)CC(=O)O (configuration not stated)
inactive: [1] | [2]

Cc1[nH]c2ccccc2c1CN(C)C
inactive: [1]

C=CC1CN2CCC1CC2C(OC(=O)OCC)c1ccnc2ccc(OC)cc12 (configuration not stated)
inactive: [2]
active: [3] 7.94 µM | [4] 5.01 µM | [5] 6.01 µM | [6] 8.49 µM | [7] 7.94 µM | [8] 12 µM | [9] 9.53 µM | [10] 9.53 µM | [11] 5.01 µM | [12] 4.78 µM | [13] 7.94 µM | [14] 3.55 µM | [15] 8.91 µM | [16] 0.501 µM

CC(C)N1C(=O)c2ccccc2NS1(=O)=O
inactive: [1]

O=C(O)COc1cc(Cl)c(Cl)cc1Cl
inactive: [1]

CC(C)c1cc2c(c(O)c1O)[C@]1(C(=O)O)CCCC(C)(C)C1CC2 (some centres not stated)
inactive: [1]

CC1=C2CCC3C4CCC(=O)[C@@]4(C)CCC3[C@]2(C)CCC1=O (some centres not stated)
inactive: [1]

O=C1C=C2C=CC3C[C@@]2(O1)C1CCCCN31 (some centres not stated)
inactive: [1]
active: [3] 10 µM | [4] 10 µM | [7] 11.2 µM | [17] 10.7 µM | [18] 12 µM | [10] 13.5 µM | [11] 11.2 µM | [13] 12.6 µM | [14] 8.91 µM | [15] 14.1 µM | [16] 11.2 µM

CC(C)OC(=O)Nc1cccc(Cl)c1
inactive: [1]

CCc1cccc(C)c1N(C(=O)CCl)C(C)COC (configuration not stated)
inactive: [1]

CC([C@H](O)c1ccccc1)N(C)C (some centres not stated)
not listed: [1] | [11] | [12]
inactive: all other assays above

CNC(=O)Oc1ccccc1OC(C)C
inactive: [1]

CCCCSP(=O)(SCCCC)SCCCC
inactive: [1]

CNC(=O)CSP(=S)(OC)OC
inactive: [1]

N#Cc1c(Cl)cccc1Cl
inactive: [1]
